Results filed as inconclusive are left out. Where a call stands in place of a potency, no number is given. Active and inactive are the calls of the source. Unless noted, calls follow the shape of the dose curve; as a rule, active = well fitted curve in the direction sought with a large enough effect in the repeat runs; inconclusive = weak or mixed curves; inactive = no such curve, though single readings can be large; an effect the other way counts as inactive or inconclusive.
Experiments:
[1] = molecular target: Acetylcholinesterase (Homo sapiens) (UniProt P22303); assay: Acetylcholinesterase (AChE) small molecule antagonists: enzyme-based qHTS assay with human liver microsomes (AID 1347399; calls by dose curve; also: nearly all actives have a fitted effect of over 60% in size); settings: Potency: qHTS inhibition
Summary of the method: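 Recombinant human AChE (50 mU/mL in the enzyme mix) and human liver microsomes (0.25 mg/mL final) were preincubated with compound and NADPH (0.25 mg/mL final) for 30 min at 37 C. Acetylthiocholine/DTNB was then added; thiocholine was read colorimetrically after 10 min at room temperature.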

[2] = molecular target: Cytochrome P450 2D6 (Homo sapiens) (UniProt P10635); assay: Cytochrome P450 Family 2 Subfamily D Member 6 (CYP2D6) small molecule antagonists: luciferase reporter qHTS assay (AID 1671196); also: nearly all actives have a fitted effect of over 50% in size; also: potency is read from the fitted curve at half-maximal effect
Summary of the method: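 CYP2D6 enzyme–substrate mix was held with compound for 10 min at room temperature, then NADPH regeneration solution was added and the reaction ran 1 h at room temperature. Luciferin product was detected by luminescence after 20 min with detection reagent.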

[3] = molecular target: Cytochrome P450 2C19 (Homo sapiens) (UniProt P33261); assay: Cytochrome P450 Family 2 Subfamily C Member 19 (CYP2C19) small molecule antagonists: luciferase reporter qHTS assay (AID 1671197); also: nearly all actives have a fitted effect of over 65% in size; also: potency is read from the fitted curve at half-maximal effect
Summary of the method: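 P450-Glo CYP2C19 screening system; proluciferin substrate; DMSO compound stocks; 10 min RT preincubation; NADPH regeneration, 1 h at 37C; luciferin detection reagent, 20 min RT; luminescence as RLU.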

[4] = molecular target: Cytochrome P450 2C9 (Homo sapiens) (UniProt P11712); assay: Cytochrome P450 Family 2 Subfamily C Member 9 (CYP2C9) small molecule antagonists: luciferase reporter qHTS assay (AID 1671198); also: nearly all actives have a fitted effect of over 50% in size; also: potency is read from the fitted curve at half-maximal effect
Summary of the method: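 P450-Glo proluciferin substrate with CYP2C9 enzyme; 10 min RT preincubation, then NADPH regeneration 1 h at 37C; luciferin detection reagent 20 min RT, luminescence in relative luminescence units.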

[5] = molecular target: Cytochrome P450 1A2 (Homo sapiens) (UniProt P05177); assay: Cytochrome P450 Family 1 Subfamily A Member 2 (CYP1A2) small molecule antagonists: luciferase reporter qHTS assay (AID 1671199); also: nearly all actives have a fitted effect of over 50% in size; also: potency is read from the fitted curve at half-maximal effect
Summary of the method: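 Human CYP1A2 activity measured with a P450-Glo proluciferin substrate; compounds in DMSO preincubated 10 min at room temperature with enzyme-substrate mix, then NADPH regeneration system added for 1 h. Luciferin detection reagent, 20 min, luminescence read.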

[6] = molecular target: Voltage-gated inwardly rectifying potassium channel KCNH2 (Homo sapiens) (UniProt Q12809); assay: Human Ether-a-go-go-Related Gene (hERG) channel small molecule antagonists: fluorescence cell-based qHTS assay (AID 1671200); also: nearly all actives have a fitted effect of over 50% in size; also: potency is read from the fitted curve at half-maximal effect
Summary of the method: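 U2OS cells expressing the channel were plated at 1000 cells/well, incubated overnight at 37 C, then loaded with FluxOR II thallium-sensitive dye for 1 h at room temperature in the dark, with a further 10 min at room temperature before stimulation.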

[7] = molecular target: Cytochrome P450 3A4 (Homo sapiens) (UniProt P08684); assay: Cytochrome P450 Family 3 Subfamily A Member 4 (CYP3A4) small molecule antagonists: luciferase reporter qHTS assay (AID 1671201); also: nearly all actives have a fitted effect of over 50% in size; also: potency is read from the fitted curve at half-maximal effect
Summary of the method: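 P450-Glo CYP3A4 system with proluciferin substrate; compounds preincubated 10 min RT with enzyme-substrate mix, then NADPH regeneration added for 1 h RT. Detection reagent 20 min, luminescence read as relative luminescence units.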

[8] = molecular target: Acetylcholinesterase (Homo sapiens) (UniProt P22303); assay: Acetylcholinesterase (AChE) small molecule antagonists: fluorescence cell-based qHTS assay (AID 1347398; calls by dose curve; also: nearly all actives have a fitted effect of over 50% in size); settings: Potency: AChE activity
Summary of the method: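 Endogenous acetylcholinesterase of SH-SY5Y neuroblastoma cells is measured in situ. After overnight attachment and 30 min compound exposure, cells receive acetylthiocholine and Thiolite Green; fluorescence is read after 40 min at room temperature.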

Sequence of Cytochrome P450 1A2 (Homo sapiens) (P05177 whole entry, looked up): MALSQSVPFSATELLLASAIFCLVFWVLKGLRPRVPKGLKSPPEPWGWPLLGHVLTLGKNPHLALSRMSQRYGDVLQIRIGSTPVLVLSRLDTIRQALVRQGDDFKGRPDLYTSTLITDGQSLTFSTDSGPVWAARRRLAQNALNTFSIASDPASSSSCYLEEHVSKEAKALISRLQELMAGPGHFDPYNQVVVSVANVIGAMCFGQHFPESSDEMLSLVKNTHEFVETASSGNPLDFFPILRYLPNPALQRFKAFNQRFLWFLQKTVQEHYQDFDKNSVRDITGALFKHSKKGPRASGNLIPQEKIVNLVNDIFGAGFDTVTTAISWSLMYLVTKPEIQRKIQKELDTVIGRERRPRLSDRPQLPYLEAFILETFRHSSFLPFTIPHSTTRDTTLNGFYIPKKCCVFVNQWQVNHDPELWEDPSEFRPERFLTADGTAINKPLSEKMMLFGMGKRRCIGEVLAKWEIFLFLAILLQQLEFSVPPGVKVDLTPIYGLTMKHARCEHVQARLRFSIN
Sequence of Cytochrome P450 2C19 (Homo sapiens) (P33261 whole entry, looked up): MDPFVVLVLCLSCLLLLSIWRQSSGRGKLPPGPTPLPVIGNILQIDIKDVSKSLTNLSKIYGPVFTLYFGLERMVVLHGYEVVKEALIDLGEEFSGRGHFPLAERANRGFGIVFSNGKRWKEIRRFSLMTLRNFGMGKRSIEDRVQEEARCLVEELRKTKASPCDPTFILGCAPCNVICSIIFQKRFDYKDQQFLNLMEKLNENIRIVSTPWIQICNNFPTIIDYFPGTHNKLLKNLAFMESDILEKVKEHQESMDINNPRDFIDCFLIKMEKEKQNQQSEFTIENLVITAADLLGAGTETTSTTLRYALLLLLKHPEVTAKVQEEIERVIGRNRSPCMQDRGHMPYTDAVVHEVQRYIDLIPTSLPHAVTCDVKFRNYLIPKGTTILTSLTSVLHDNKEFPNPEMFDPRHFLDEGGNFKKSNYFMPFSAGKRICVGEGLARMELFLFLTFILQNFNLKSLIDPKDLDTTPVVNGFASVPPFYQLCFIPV
Sequence of Cytochrome P450 3A4 (Homo sapiens) (P08684 whole entry, looked up): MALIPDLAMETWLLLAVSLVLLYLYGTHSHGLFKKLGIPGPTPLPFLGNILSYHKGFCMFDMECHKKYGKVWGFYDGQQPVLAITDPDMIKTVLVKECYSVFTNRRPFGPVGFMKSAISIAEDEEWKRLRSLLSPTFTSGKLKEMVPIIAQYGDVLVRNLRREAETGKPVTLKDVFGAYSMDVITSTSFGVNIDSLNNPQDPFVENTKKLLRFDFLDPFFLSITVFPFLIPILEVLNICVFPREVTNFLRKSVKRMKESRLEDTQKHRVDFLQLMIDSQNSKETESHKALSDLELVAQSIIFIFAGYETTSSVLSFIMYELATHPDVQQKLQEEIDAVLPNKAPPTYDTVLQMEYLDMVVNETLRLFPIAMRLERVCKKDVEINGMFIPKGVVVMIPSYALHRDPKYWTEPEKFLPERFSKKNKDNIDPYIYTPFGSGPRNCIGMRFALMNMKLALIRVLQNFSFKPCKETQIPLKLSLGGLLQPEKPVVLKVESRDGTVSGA
Sequence of Cytochrome P450 2C9 (Homo sapiens) (P11712 whole entry, looked up): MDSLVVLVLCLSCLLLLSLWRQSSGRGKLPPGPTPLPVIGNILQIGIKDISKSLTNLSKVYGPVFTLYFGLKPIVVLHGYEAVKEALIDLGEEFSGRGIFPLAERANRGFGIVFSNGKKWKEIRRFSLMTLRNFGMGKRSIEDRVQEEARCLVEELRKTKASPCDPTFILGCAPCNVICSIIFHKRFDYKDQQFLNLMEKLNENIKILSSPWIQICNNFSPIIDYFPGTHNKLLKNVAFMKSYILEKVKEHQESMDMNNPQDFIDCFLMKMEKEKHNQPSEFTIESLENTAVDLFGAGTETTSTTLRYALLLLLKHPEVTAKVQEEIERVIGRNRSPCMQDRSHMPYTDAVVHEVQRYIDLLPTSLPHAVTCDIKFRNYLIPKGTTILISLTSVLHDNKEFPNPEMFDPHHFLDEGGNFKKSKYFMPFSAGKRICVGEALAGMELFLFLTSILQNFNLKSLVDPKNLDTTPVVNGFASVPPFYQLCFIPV
Sequence of Voltage-gated inwardly rectifying potassium channel KCNH2 (Homo sapiens) (Q12809 whole entry, looked up): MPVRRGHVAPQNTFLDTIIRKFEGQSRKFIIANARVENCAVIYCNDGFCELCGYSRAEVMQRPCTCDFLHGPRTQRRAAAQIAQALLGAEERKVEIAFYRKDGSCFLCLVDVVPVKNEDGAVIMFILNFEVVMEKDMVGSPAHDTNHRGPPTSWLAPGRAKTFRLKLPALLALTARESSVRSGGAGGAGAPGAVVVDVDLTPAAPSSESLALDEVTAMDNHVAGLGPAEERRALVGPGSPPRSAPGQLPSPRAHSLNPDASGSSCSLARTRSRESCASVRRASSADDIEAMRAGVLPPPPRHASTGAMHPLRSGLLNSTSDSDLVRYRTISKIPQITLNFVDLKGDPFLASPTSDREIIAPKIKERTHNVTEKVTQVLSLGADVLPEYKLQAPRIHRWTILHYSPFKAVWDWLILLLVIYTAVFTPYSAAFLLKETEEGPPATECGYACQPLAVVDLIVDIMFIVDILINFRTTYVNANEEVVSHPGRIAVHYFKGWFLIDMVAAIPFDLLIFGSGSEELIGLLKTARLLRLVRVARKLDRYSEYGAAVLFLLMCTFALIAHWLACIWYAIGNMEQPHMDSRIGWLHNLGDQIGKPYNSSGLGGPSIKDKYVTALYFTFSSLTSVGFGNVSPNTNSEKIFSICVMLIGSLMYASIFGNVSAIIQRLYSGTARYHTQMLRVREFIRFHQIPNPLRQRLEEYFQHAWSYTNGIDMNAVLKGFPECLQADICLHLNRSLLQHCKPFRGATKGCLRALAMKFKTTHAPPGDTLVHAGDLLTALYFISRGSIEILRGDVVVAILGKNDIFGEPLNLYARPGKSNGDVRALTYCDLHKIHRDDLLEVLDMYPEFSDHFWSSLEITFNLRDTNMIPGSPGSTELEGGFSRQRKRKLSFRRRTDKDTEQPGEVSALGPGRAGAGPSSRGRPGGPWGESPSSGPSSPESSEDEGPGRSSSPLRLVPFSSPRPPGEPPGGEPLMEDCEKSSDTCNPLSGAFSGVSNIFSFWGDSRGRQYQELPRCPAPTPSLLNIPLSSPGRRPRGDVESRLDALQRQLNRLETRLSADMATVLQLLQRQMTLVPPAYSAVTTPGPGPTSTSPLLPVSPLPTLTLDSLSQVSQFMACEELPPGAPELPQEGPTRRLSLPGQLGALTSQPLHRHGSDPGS
Sequence of Cytochrome P450 2D6 (Homo sapiens) (P10635 whole entry, looked up): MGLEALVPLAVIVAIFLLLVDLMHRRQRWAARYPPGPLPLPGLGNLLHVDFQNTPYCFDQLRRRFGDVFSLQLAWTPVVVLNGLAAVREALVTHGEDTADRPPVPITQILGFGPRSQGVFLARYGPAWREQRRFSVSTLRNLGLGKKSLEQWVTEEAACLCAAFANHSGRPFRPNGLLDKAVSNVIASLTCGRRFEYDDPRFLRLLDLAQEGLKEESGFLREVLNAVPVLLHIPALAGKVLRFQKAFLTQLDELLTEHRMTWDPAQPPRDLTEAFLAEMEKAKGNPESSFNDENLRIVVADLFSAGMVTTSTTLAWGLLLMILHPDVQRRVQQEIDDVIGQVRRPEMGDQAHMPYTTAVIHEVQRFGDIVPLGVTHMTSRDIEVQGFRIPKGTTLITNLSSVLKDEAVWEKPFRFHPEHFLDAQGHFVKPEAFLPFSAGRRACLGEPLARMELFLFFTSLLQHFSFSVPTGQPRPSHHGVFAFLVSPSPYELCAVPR
Sequence of Acetylcholinesterase (Homo sapiens) (P22303 whole entry, looked up): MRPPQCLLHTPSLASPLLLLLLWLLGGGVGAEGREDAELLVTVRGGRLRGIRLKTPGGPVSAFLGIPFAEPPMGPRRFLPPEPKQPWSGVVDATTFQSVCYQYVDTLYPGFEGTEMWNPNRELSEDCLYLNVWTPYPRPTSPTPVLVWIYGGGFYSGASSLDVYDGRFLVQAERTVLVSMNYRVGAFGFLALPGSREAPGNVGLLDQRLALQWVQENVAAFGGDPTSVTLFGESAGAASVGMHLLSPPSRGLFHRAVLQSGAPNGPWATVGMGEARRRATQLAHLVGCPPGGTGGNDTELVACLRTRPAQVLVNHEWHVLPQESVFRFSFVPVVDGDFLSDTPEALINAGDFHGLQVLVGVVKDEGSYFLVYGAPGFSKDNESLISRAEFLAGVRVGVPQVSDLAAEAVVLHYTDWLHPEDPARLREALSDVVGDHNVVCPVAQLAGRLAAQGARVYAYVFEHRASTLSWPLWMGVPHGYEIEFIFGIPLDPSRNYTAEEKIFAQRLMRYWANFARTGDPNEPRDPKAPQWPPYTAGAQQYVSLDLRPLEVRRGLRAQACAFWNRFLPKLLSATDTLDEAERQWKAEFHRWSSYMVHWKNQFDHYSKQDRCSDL

SMILES | Potency [1] | Potency [2] | Potency [3] | Potency [4] | Potency [5] | Potency [6] | Potency [7] | Potency [8]
CC(C)(OO)c1ccccc1 | inactive | inactive | 35.6 µM (active) | 39.9 µM (active) | 25.2 µM (active) | inactive | – | –
O=C(Nc1ccccc1)Nc1ccnc(Cl)c1 | inactive | 39.9 µM (active) | 35.6 µM (active) | 10 µM (active) | 20 µM (active) | – | – | –
Clc1cccc2ccccc12 | inactive | inactive | inactive | inactive | – | inactive | inactive | –
CCC(COC(=O)c1cc(OC)c(OC)c(OC)c1)(c1ccccc1)N(C)C (configuration not stated) | inactive | 0.55 µM (active) | 24.5 µM (active) | 15.5 µM (active) | inactive | – | – | –
CCOP(=S)(Oc1ccc([N+](=O)[O-])cc1)c1ccccc1 (configuration not stated) | – | – | 0.159 µM (active) | 0.564 µM (active) | 5.64 µM (active) | 0.616 µM (active) | 1.59 µM (active) | inactive
O=Cc1ccc2c(c1)OCO2 | inactive | inactive | inactive | – | 31.3 µM (active) | inactive | inactive | –
ClCCCCBr | inactive | inactive | inactive | inactive | inactive | – | inactive | –
O=[N+]([O-])c1ccccc1CCl | inactive | – | – | inactive | – | – | inactive | inactive
Clc1ccc(C2(Cn3cncn3)CC(Br)CO2)c(Cl)c1 (configuration not stated) | inactive | 31.5 µM (active) | 0.177 µM (active) | 5 µM (active) | 31.5 µM (active) | – | 0.126 µM (active) | –
COCC(C)N(C(=O)CCl)c1c(C)csc1C (configuration not stated) | inactive | inactive | 6.33 µM (active) | 7.96 µM (active) | – | inactive | inactive | –
CCCCCCCCCC(=O)O[C@H]1CC[C@H]2[C@@H]3CCC4=CC(=O)CC[C@@H]4[C@H]3CC[C@]12C | inactive | inactive | 21.9 µM (active) | – | inactive | inactive | – | –
Clc1ccc(C(OCCN2CCCCC2)c2ccccc2)cc1 (configuration not stated) | inactive | 0.174 µM (active) | 24.5 µM (active) | inactive | – | – | – | –
CC(O)(CS(=O)(=O)c1ccc(F)cc1)C(=O)Nc1ccc(C#N)c(C(F)(F)F)c1 (configuration not stated) | inactive | inactive | 3.69 µM (active) | 13.1 µM (active) | – | inactive | 2.33 µM (active) | –
CN(C)c1ccc(N(C)C)cc1 | inactive | 20.1 µM (active) | 7.99 µM (active) | 20.1 µM (active) | 40 µM (active) | inactive | 35.7 µM (active) | –
O=Cc1ccc(Cl)cc1Cl | inactive | inactive | inactive | inactive | – | inactive | inactive | –
O=C(CBr)c1ccccc1 | inactive | 2.53 µM (active) | 56.7 µM (active) | – | 63.7 µM (active) | inactive | inactive | –
CCOc1nc(F)cc2nc(S(=O)(=O)Nc3c(Cl)cccc3Cl)nn12 | inactive | inactive | inactive | 71 µM (active) | inactive | inactive | – | –
CN1[C@@H]2CC[C@H]1CC(OC(=O)c1cc(Cl)cc(Cl)c1)C2 (some centres not stated) | inactive | 0.055 µM (active) | inactive | inactive | – | 7.56 µM (active) | inactive | –
CC(Cl)Cl | inactive | inactive | inactive | inactive | – | inactive | inactive | –
CC1(C)CCC(Cc2ccc(Cl)cc2)C1(O)Cn1cncn1 (configuration not stated) | inactive | 35.6 µM (active) | 0.126 µM (active) | 0.178 µM (active) | 39.9 µM (active) | – | 0.0317 µM (active) | –
CCOC(=O)C(Cl)C(C)=O (configuration not stated) | inactive | inactive | – | inactive | inactive | inactive | inactive | –
O=S(=O)(O)C(F)(F)C(F)(F)C(F)(F)C(F)(F)F | inactive | 59.8 µM (active) | 33.6 µM (active) | – | – | inactive | – | –
N#CCc1ccccc1 | inactive | – | inactive | inactive | – | inactive | inactive | –
O=C(N[C@H](c1ccccc1)[C@@H]1CN2CCC1CC2)c1c(Cl)ccc(C(F)(F)F)c1Cl | – | 2.56 µM (active) | – | – | inactive | 39.5 µM (active) | – | –

— PubChem BioAssay (Tox21)
